Test [1] in a line: HepG2 liver cancer cell viability effects, profiling panel, resazurin fluorescence, 24 h, PK04 Diversity Set (AID 1172). Note: test concentration not given here. The conditions noted are these: higher = more signal. (Resazurin is reduced to fluorescent resorufin, in cell work by metabolically active cells.)
The nature of test [2]: basal S. cerevisiae growth modulation, no modifier, primary screen, OD600, strain BY4716, 24 h, basal condition (AID 1173). The conditions noted are these: OD600, 24 h, higher = more signal, called active from +8 up or from −8 down.
The nature of test [3]: MM1S myeloma cell viability, profiling panel, resazurin fluorescence, basal, 24 h, PK04 Diversity Set (AID 1174).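 Note: MM1S multiple myeloma cell line; test concentration not given here.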 As to conditions: higher = more signal, called active from +8 up or from −8 down.
For test [4], the target named is Dihydroorotate dehydrogenase (quinone), mitochondrial (Plasmodium falciparum (isolate 3D7)) (UniProt Q08210). The test can be described thus: PfDHODH enzyme inhibitors, primary screen, biochemical, C-terminal His tag, absorbance 600 nm (AID 1175).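 Note: recombinant parasite enzyme with a five histidine tag at its C terminus; test concentration not given here.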 The conditions noted are these: DCIP absorbance 600 nm, higher = more signal, called active from +8 up or from −8 down.

The nature of test [5]: P. aeruginosa biofilm formation inhibitors, primary screen, strain PAO1, LB-PBS medium, absorbance 600 nm (AID 1176). Note: test concentration not given here. The conditions noted are these: P. aeruginosa PAO1 growth/biofilm, A600, 12 h; higher = more signal.
Test [6] in a line: S. cerevisiae RM11-1a growth modifiers, primary screen, strain RM11-1a, OD600, basal, 24 h (AID 1177).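 Note: cultures grown under basal conditions with no added stressor; test concentration not given here.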 As to conditions: OD600, 24 h, higher = more signal, called active from +8 up or from −8 down.
The nature of test [7]: E. coli acrAB mutant growth effects, primary screen, E. coli filamentation inducers, strain DRC39, OD650, 24 h (AID 1178).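 Note: growth measured as culture turbidity by optical density at 650 nm; test concentration not given here.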 As to conditions: higher = more signal, called active from +8 up or from −8 down.
Test [8] in a line: E. coli acrAB mutant growth effects, primary screen, E. coli filamentation inducers, strain DRC39, OD650, 48 h (AID 1179).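 Note: screen aims at cell division blockers that make cells filament.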 The conditions noted are these: E. coli DRC39 delta-acrAB growth, higher = more signal, called active from +8 up or from −8 down.
The nature of test [9]: RPMI8226 myeloma cell viability, profiling panel, resazurin fluorescence, basal, 24 h, PK04 Diversity Set (AID 1180).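 Note: RPMI8826 multiple myeloma cell line at 5000 cells per well; test concentration not given here.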 The conditions noted are these: higher = more signal.
Test [10] addresses E3 ubiquitin-protein ligase XIAP (Homo sapiens) (UniProt P98170). The test can be described thus: XIAP binders, primary screen, biophysical, small-molecule microarray, fluorescence 635 nm (AID 1181).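 Note: score merges 667 nm emission and signal to noise over triplicate slides.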 As to conditions: small-molecule microarray binding, higher = more signal.

Calls of active or inactive are those of the source. Unless noted, the rule behind the calls is not given here.

Sequence of E3 ubiquitin-protein ligase XIAP (Homo sapiens) (P98170 whole entry, looked up): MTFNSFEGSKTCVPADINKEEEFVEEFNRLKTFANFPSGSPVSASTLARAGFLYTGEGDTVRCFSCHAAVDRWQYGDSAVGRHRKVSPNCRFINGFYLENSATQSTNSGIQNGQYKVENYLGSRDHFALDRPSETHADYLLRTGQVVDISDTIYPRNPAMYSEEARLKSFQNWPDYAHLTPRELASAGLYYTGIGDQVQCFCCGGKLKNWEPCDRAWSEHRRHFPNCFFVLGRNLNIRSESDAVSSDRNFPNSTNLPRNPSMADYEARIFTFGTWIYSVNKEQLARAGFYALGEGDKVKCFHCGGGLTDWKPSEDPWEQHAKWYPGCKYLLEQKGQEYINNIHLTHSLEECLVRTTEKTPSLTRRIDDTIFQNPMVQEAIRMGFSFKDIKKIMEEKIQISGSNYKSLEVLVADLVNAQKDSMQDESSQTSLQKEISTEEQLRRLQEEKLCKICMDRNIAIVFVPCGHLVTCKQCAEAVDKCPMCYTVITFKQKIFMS
Sequence of Dihydroorotate dehydrogenase (quinone), mitochondrial (Plasmodium falciparum (isolate 3D7)) (Q08210 whole entry, looked up): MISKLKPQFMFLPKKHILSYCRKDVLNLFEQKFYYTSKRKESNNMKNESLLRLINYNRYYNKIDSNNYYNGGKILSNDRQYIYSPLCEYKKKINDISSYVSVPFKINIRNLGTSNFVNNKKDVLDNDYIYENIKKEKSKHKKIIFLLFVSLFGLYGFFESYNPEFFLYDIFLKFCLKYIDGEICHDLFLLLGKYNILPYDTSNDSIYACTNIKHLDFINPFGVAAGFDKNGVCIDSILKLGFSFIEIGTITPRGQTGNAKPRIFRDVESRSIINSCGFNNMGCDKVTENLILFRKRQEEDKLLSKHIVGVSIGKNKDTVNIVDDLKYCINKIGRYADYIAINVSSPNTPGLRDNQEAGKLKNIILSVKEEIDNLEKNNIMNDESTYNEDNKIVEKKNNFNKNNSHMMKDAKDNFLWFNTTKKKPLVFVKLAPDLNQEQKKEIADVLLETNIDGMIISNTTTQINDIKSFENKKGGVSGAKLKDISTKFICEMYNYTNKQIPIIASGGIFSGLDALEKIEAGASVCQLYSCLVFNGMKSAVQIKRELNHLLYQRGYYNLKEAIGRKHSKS

Consider `COC(=O)[C@H](C)NC(=O)CCC1CC(OC(=O)NCCc2ccc(F)cc2)CC2(CCCC(COC(=O)NCC(c3ccccc3)c3ccccc3)O2)O1` (stereo not given in full), for which the z-score is 0.725 in test [1]; 0.718 (inactive) in test [2]; 0.476 (inactive) in test [3]; 0.0251 (inactive) in [5]; 1.31 (inactive) in test [6]; 1.06 (inactive) in test [7]. The z-score was 0.706 (inactive) in [8] and 0.809 in [9]. The composite z-score in test [4] is -0.216 (inactive); in [10], -0.323.

With `CN(C)CCCNC(=O)[C@@H]1c2ccccc2C(=O)N(Cc2ccccc2)[C@H]1c1ccc(CO)cc1`, the z-score in test [1] was -0.309; in test [2], 0.0396 (inactive); in [3], 0.499 (inactive); in test [5], -0.233 (inactive); in [6], 0.075 (inactive); in [7] it was -0.0194 (inactive). For the same molecule, the values for the z-score in test [8] and in test [9] were -0.136 (inactive) and 0.791, respectively. Further, the composite z-score in [4] is -0.303 (inactive); in test [10], -0.0926.

Turning to `CC(C)=C1C(=O)C(c2ccccc2)=C2CN3C(=O)N(CCc4ccccc4)C(=O)[C@]3(Cc3ccc(F)cc3)[C@H]21`, the z-score in [1] is -1.22; in test [2], 0.255 (inactive); in [3], -1.53 (inactive); in test [5], 1.4 (inactive); in test [6], 0.223 (inactive); in test [7], -0.933 (inactive). The z-score in [8] was -0.853 (inactive); in test [9], -0.942. Moreover, the composite z-score is -0.0278 (inactive) in test [4] and -0.02 in [10].

`CCOC(=O)[C@H](Cc1ccccc1)NC(=O)CCC1CC(OC(=O)NCc2ccc3c(c2)OCO3)CC2(CCCC(COC(=O)NCC(c3ccccc3)c3ccccc3)O2)O1` (stereo not given in full): the z-score in test [1] was 0.56; in test [2], -1.14 (inactive); in test [3], 0.328 (inactive); in [5] it was 0.405 (inactive); in test [6] it was 0.445 (inactive); in [7] it was 0.816 (inactive). The results for the z-score in [8] and in test [9] were 0.381 (inactive) and 0.909, respectively. In addition, the composite z-score in [4] was -0.219 (inactive); in test [10], -0.0351.

As for `COCCOC(=O)N1C(=O)[C@@]2(c3cc(C#CCNC(N)=O)ccc31)[C@H](c1ccc(O)cc1)N1[C@H](c3ccccc3)[C@H](c3ccccc3)OC(=O)[C@H]1[C@@H]2C(=O)N1CCCCCCC1`, the z-score in [1] is -0.0455; in [2], 1.01 (inactive); in test [3] it was -0.172 (inactive); in [5] it was 0.553 (inactive); in test [6], 0.517 (inactive); in test [7] it was 0.474 (inactive). For the same molecule, the z-score in test [8] was -0.188 (inactive); in test [9], -0.336. Further, the composite z-score in test [4] was 0.0489 (inactive); in test [10], -0.212.

Turning to `C=CCOC(=O)[C@H]1[C@@H]2C(=O)O[C@@H](c3ccccc3)[C@@H](c3ccccc3)N2[C@@H](c2ccc(OCCOC(=O)[C@H]3C[C@H]4C(=O)N5CCC[C@H]5C(=O)N4[C@H]3c3cccc(OCCO)c3)cc2)[C@]12C(=O)Nc1ccc(I)cc12`, the z-score in test [1] was 0.187; in [2], 0.0932 (inactive); in [3], -0.376 (inactive); in test [5], -0.102 (inactive); in [6] it was -0.442 (inactive); in [7], -0.277 (inactive). In addition, the z-score in test [8] was -0.553 (inactive); in test [9] it was 0.0614. The composite z-score in [4] is -15.3 (active); in test [10], 0.724.

Consider `COc1ccc(O[C@H]2C=C[C@@H](c3ccccc3)O[C@@H]2COC(=O)CCC(C)=NO[C@@H](C)c2cc(-c3c(C)cc(C)cc3C)no2)cc1`, for which the z-score in test [1] is 0.716; in [2], 1.04 (inactive); in test [3], 0.622 (inactive); in test [5], -0.421 (inactive); in test [6], 0.108 (inactive); in test [7] it was 0.291 (inactive). The z-score is -0.893 (inactive) in test [8] and 1.14 in test [9]. The values for the composite z-score in test [4] and in test [10] were 0.188 (inactive) and -0.151, respectively.

For `COCC(=C=CC[C@@H](O)c1ccccc1OCCO)CCO`, the z-score in test [1] is 0.721; in test [2], -0.853 (inactive); in test [3], 0.599 (inactive); in test [5], 0.0356 (inactive); in [6], 0.0502 (inactive); in test [7], 1.63 (inactive). The z-score is 1.16 (inactive) in test [8] and 1.42 in test [9]. Moreover, the figures for the composite z-score in test [4] and in test [10] were -1.59 (inactive) and 0.326, respectively.

For `COCCCNC(=O)[C@@]1(C)c2ccccc2C(=O)N(Cc2ccc(OC(F)(F)F)cc2)[C@H]1c1ccc(CO)cc1`, the z-score in test [1] is -0.576; in test [2], -0.0763 (inactive); in test [3], -0.741 (inactive); in [5], 0.431 (inactive); in test [6] it was -0.419 (inactive); in [7], 0.434 (inactive). For the same molecule, the z-score in [8] was 1.17 (inactive); in test [9], -0.661. Moreover, the composite z-score in test [4] was -0.617 (inactive); in [10] it was -0.148.

On to `c1ccc(C2NCCc3c2[nH]c2ccccc32)cc1` (stereo not given), for which the z-score is 0.278 in test [1]; -2.91 (inactive) in [2]; -0.104 (inactive) in test [3]; 0.107 (inactive) in test [5]; -0.104 (inactive) in test [6]; -0.832 (inactive) in test [7]. Moreover, the z-score in test [8] is -1.79 (inactive); in test [9] it was -0.326. In addition, the composite z-score was -11 (active) in test [4] and 0.0043 in test [10].

Take `CO[C@@H]1COC(=O)CC=C[C@@H](C)[C@@H]2C=C[C@H](O)[C@@H](COC(=O)[C@H](C)NC(=O)CC=C[C@H]1C)O2`: the z-score was 0.592 in test [1]; -0.0997 (inactive) in [2]; 0.945 (inactive) in [3]; -0.786 (inactive) in test [5]; -1 (inactive) in test [6]; 0.574 (inactive) in [7]. Further, the results for the z-score in test [8] and in test [9] were -0.637 (inactive) and 1.61, respectively. For the same molecule, the composite z-score in test [4] is -1.15 (inactive); in test [10] it was -0.102.

Source of the values: PubChem BioAssay.
